# Data taken from the supplement of paper PMC12494721.
# Structures can show the parent of a compound that is named as a salt.
# Test system: Clostridium sporogenes DSM 1664
# Experiment: growth (OD595) fold change vs plate DMSO controls (fold change (ratio)); higher = more growth
# Conditions: incubation time: 27 h, anaerobic, 37 °C
# How it was run: (§1)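 Shaken 96-well cultures in mGAM, grown anaerobically for 27 h at 37 °C, were read at 595 nm. OD came from blank-subtracted readings, corrected for background with 20 µM compound solutions in water and scaled by a calibration factor of 5. Growth is the fold change versus the plate's median DMSO control. Values average 2 biological replicates, and any fold change above 1.5 is NA.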
row,Structure (SMILES),growth
1,C=C1/C(=C\C=C2/CCC[C@]3(C)[C@@H]([C@H](C)/C=C/[C@@H](O)C4CC4)CC[C@@H]23)C[C@@H](O)C[C@@H]1O [Calcipotriene] (20 µM),1.07
2,Cc1nc(=O)c2cc(CN(C)c3ccc(C(=O)N[C@@H](CCC(=O)O)C(=O)O)s3)ccc2[nH]1 [Raltitrexed] (20 µM),1.11
3,Cc1cn[nH]c1 [Fomepizole] (20 µM),0.879
4,CC[C@@H]1C(=O)OC[C@@H]1Cc1cncn1C [Pilocarpine nitrate] (20 µM),1.03
5,C=C(CC)C(=O)c1ccc(OCC(=O)O)c(Cl)c1Cl [Ethacrynic acid] (20 µM),1.11
6,Cc1cccc(C)c1OCC(=O)N[C@@H](Cc1ccccc1)[C@@H](O)C[C@H](Cc1ccccc1)NC(=O)[C@H](C(C)C)N1CCCNC1=O [Lopinavir] (20 µM),1.12
7,OCCN1C[C@H](O)[C@@H](O)[C@H](O)[C@H]1CO [Miglitol] (20 µM),1.09
8,CCOc1ccccc1OCC1CNCCO1 (configuration not stated) [Viloxazine hydrochloride] (20 µM),0.836
9,CC[C@@]1(O)C(=O)OCc2c1cc1n(c2=O)Cc2cc3c(CN(C)C)c(O)ccc3nc2-1 [Topotecan] (20 µM),1.08
10,CC(C)N1CCN(c2ccc(OCC3COC(Cn4cncn4)(c4ccc(Cl)cc4Cl)O3)cc2)CC1 (configuration not stated) [Terconazole] (20 µM),1.12
11,CN1CCN(c2c(F)cc3c(=O)c(C(=O)O)cn4c3c2OCN4C)CC1 [Marbofloxacin] (20 µM),0.0155
12,O=C(O)c1cc(=O)[nH]c(=O)[nH]1 [Orotic acid] (20 µM),1.11
13,c1ccc2c(c1)Cc1ccccc1-2 [Fluorene] (20 µM),1
14,Oc1c(Br)cc(Br)c2cccnc12 [Broxyquinoline] (20 µM),0.98
15,CCC[C@@H]1C[C@@H](C(=O)N[C@@H]([C@H]2O[C@H](SC)[C@H](O)[C@@H](O)[C@H]2O)[C@H](C)Cl)N(C)C1 [Clindamycin hydrochloride] (20 µM),0.899
16,COC(=O)Nc1nc2cc(Sc3ccccc3)ccc2[nH]1 [Fenbendazole] (20 µM),1
17,CN(c1nccc(=O)[nH]1)C1CCN(c2nc3ccccc3n2Cc2ccc(F)cc2)CC1 [Mizolastine] (20 µM),1.22
18,CC[N+](C)(C)c1cccc(O)c1 [Edrophonium chloride] (20 µM),1.07
19,CC[C@@H]([C@H](C)O)n1ncn(-c2ccc(N3CCN(c4ccc(OC[C@@H]5CO[C@@](Cn6cncn6)(c6ccc(F)cc6F)C5)cc4)CC3)cc2)c1=O [Posaconazole hydrate] (20 µM),0.942
20,COCC1=C(C(=O)OC(C)OC(=O)OC(C)C)N2C(=O)[C@@H](NC(=O)/C(=N\OC)c3csc(N)n3)[C@H]2SC1 (some centres not stated) [Cefpodoxime proxetil] (20 µM),1.05
21,O=c1n(CCCN2CCN(c3cccc(Cl)c3)CC2)nc2ccccn12 [Trazodone hydrochloride] (20 µM),1.09
22,CC1=C(C(=O)O)N2C(=O)[C@@H](NC(=O)[C@H](N)c3ccccc3)[C@H]2SC1 [Cephalexin monohydrate] (20 µM),0.958
23,CCCSc1nc(N[C@@H]2C[C@H]2c2ccc(F)c(F)c2)c2nnn([C@@H]3C[C@H](OCCO)[C@@H](O)[C@H]3O)c2n1 [Ticagrelor] (20 µM),1.15
24,Cc1cc(NS(=O)(=O)c2ccc(N)cc2)nc(C)n1 [Sulfisomidine] (20 µM),1.12
25,CN1CCN(C(c2ccccc2)c2ccc(Cl)cc2)CC1 (configuration not stated) [Chlorcyclizine hydrochloride] (20 µM),1.15
26,OC[C@H](O)C(O)[C@@H](O)CO [L-Arabinitol] (50 µM),1.11
27,CC(C)COC(=O)OCN1C(=O)CN(CCN2CC(=O)N(COC(=O)OCC(C)C)C(=O)C2)CC1=O [Sobuzoxane] (20 µM),0.986
28,CCCNC(=O)NS(=O)(=O)c1ccc(Cl)cc1 [Chlorpropamide] (20 µM),0.913

# Test system: Escherichia coli IAI1
# Experiment: as above
# Conditions: incubation time: 27 h, anaerobic, 37 °C
# How it was run: as §1
row,Structure (SMILES),growth
1,Nc1nc(CC(=O)Nc2ccc(CCNC[C@H](O)c3ccccc3)cc2)cs1 [Mirabegron] (20 µM),1.01
2,CS(=O)(=O)OCCCCOS(C)(=O)=O [Busulfan] (20 µM),1.07
3,CCN(CC)CCOC(=O)C(Cc1cccc2ccccc12)CC1CCCO1 (configuration not stated) [Nafronyl oxalate] (20 µM),1.01
4,C[C@H]1O[C@@H](O[C@H]2[C@@H](O)C[C@H](O[C@H]3[C@@H](O)C[C@H](O[C@H]4CC[C@@]5(C)[C@H](CC[C@@H]6[C@@H]5C[C@@H](O)[C@]5(C)[C@@H](C7=CC(=O)OC7)CC[C@]65O)C4)O[C@@H]3C)O[C@@H]2C)C[C@H](O)[C@@H]1O [Digoxin] (20 µM),0.971
5,COc1cc(N)c(Cl)cc1C(=O)NC1CCN(CCCOc2ccc(F)cc2)CC1OC (configuration not stated) [Cisapride] (20 µM),0.988
6,O=C(O[C@@H]1C[C@@H]2C[C@H]3C[C@H](C1)N2CC3=O)c1c[nH]c2ccccc12 [Dolasetron mesilate] (20 µM),0.994
7,Cc1oncc1C(=O)Nc1ccc(C(F)(F)F)cc1 [Leflunomide] (20 µM),0.978
8,CC(C)Cn1cnc2c(N)nc3ccccc3c21 [Imiquimod] (20 µM),0.977
9,Clc1ccc2c(c1)C(N1CCNCC1)=Nc1ccccc1O2 [Amoxapine] (20 µM),1.03
10,CCCCCN(C)CCC(O)(P(=O)(O)O)P(=O)(O)O [Ibandronate sodium] (20 µM),0.989
11,"CN1CCc2c(c3ccccc3n2Cc2ccccc2)C1 [Mebhydroline 1,5-naphtalenedisulfonate] (20 µM)",0.967
12,C=C1/C(=C\C=C2/CCC[C@]3(C)[C@@H]([C@H](C)/C=C/[C@@H](O)C4CC4)CC[C@@H]23)C[C@@H](O)C[C@@H]1O [Calcipotriene] (20 µM),0.96
13,Cc1nc(=O)c2cc(CN(C)c3ccc(C(=O)N[C@@H](CCC(=O)O)C(=O)O)s3)ccc2[nH]1 [Raltitrexed] (20 µM),1
14,Cc1cn[nH]c1 [Fomepizole] (20 µM),0.987
15,CC[C@@H]1C(=O)OC[C@@H]1Cc1cncn1C [Pilocarpine nitrate] (20 µM),1
16,C=C(CC)C(=O)c1ccc(OCC(=O)O)c(Cl)c1Cl [Ethacrynic acid] (20 µM),0.984
17,Cc1cccc(C)c1OCC(=O)N[C@@H](Cc1ccccc1)[C@@H](O)C[C@H](Cc1ccccc1)NC(=O)[C@H](C(C)C)N1CCCNC1=O [Lopinavir] (20 µM),1.01
18,OCCN1C[C@H](O)[C@@H](O)[C@H](O)[C@H]1CO [Miglitol] (20 µM),1.01
19,CCOc1ccccc1OCC1CNCCO1 (configuration not stated) [Viloxazine hydrochloride] (20 µM),0.991
20,CC[C@@]1(O)C(=O)OCc2c1cc1n(c2=O)Cc2cc3c(CN(C)C)c(O)ccc3nc2-1 [Topotecan] (20 µM),1.03

row,Structure (SMILES),growth
1,CC(C)N1CCN(c2ccc(OCC3COC(Cn4cncn4)(c4ccc(Cl)cc4Cl)O3)cc2)CC1 (configuration not stated) [Terconazole] (20 µM),1
2,CN1CCN(c2c(F)cc3c(=O)c(C(=O)O)cn4c3c2OCN4C)CC1 [Marbofloxacin] (20 µM),0.0185
3,O=C(O)c1cc(=O)[nH]c(=O)[nH]1 [Orotic acid] (20 µM),0.979
4,c1ccc2c(c1)Cc1ccccc1-2 [Fluorene] (20 µM),1.04
5,Oc1c(Br)cc(Br)c2cccnc12 [Broxyquinoline] (20 µM),0.92
6,CCC[C@@H]1C[C@@H](C(=O)N[C@@H]([C@H]2O[C@H](SC)[C@H](O)[C@@H](O)[C@H]2O)[C@H](C)Cl)N(C)C1 [Clindamycin hydrochloride] (20 µM),0.682
7,COC(=O)Nc1nc2cc(Sc3ccccc3)ccc2[nH]1 [Fenbendazole] (20 µM),1.08
8,CN(c1nccc(=O)[nH]1)C1CCN(c2nc3ccccc3n2Cc2ccc(F)cc2)CC1 [Mizolastine] (20 µM),1.02
9,CC[N+](C)(C)c1cccc(O)c1 [Edrophonium chloride] (20 µM),1.06
10,CC[C@@H]([C@H](C)O)n1ncn(-c2ccc(N3CCN(c4ccc(OC[C@@H]5CO[C@@](Cn6cncn6)(c6ccc(F)cc6F)C5)cc4)CC3)cc2)c1=O [Posaconazole hydrate] (20 µM),1.02
11,COCC1=C(C(=O)OC(C)OC(=O)OC(C)C)N2C(=O)[C@@H](NC(=O)/C(=N\OC)c3csc(N)n3)[C@H]2SC1 (some centres not stated) [Cefpodoxime proxetil] (20 µM),1.01
12,O=c1n(CCCN2CCN(c3cccc(Cl)c3)CC2)nc2ccccn12 [Trazodone hydrochloride] (20 µM),0.982
13,CC1=C(C(=O)O)N2C(=O)[C@@H](NC(=O)[C@H](N)c3ccccc3)[C@H]2SC1 [Cephalexin monohydrate] (20 µM),0.985
14,CCCSc1nc(N[C@@H]2C[C@H]2c2ccc(F)c(F)c2)c2nnn([C@@H]3C[C@H](OCCO)[C@@H](O)[C@H]3O)c2n1 [Ticagrelor] (20 µM),0.999
15,Cc1cc(NS(=O)(=O)c2ccc(N)cc2)nc(C)n1 [Sulfisomidine] (20 µM),1.07
16,CN1CCN(C(c2ccccc2)c2ccc(Cl)cc2)CC1 (configuration not stated) [Chlorcyclizine hydrochloride] (20 µM),1.16
17,OC[C@H](O)C(O)[C@@H](O)CO [L-Arabinitol] (50 µM),0.995
18,CC(C)COC(=O)OCN1C(=O)CN(CCN2CC(=O)N(COC(=O)OCC(C)C)C(=O)C2)CC1=O [Sobuzoxane] (20 µM),0.991
19,CCCNC(=O)NS(=O)(=O)c1ccc(Cl)cc1 [Chlorpropamide] (20 µM),1.03
